High-throughput results (PubChem)
Sa growth inh = blocks Staphylococcus aureus growth; AID 720641; S. aureus RN4220 growth, OD600, 20 h, 42 °C; hits give low values; actives 0.53% (n = 170,000); relative growth, % (concentration not given with the values);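 active = relative growth at most 50% at the other temperature and 20+ points below 30 °C, or under 10% at both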
S aureus helic = S. aureus DNA helicase inhibition | purified S. aureus helicase, fluorescence unwinding assay | inhibition, % (concentration not given with the values) | actives 0.05% (n = 120,000); in the data active = inhibition above about 25%, passing the limit was not always enough
Each line names hits and unclear results; the compound was inactive in the other large screens. This is a sample that favours compounds with a hit; in the whole collection about 0.52% have one here.

C/C(=C\c1nsc(Nc2ccc(Cl)cc2)n1)NCc1ccc2c(c1)OCO2	none
O=C(O)c1nccnc1C(=O)N1CCN(C(c2ccccc2)c2ccccc2)CC1	none
CC1CC(C)CN(C(c2ccccc2)c2sc3ncnn3c2O)C1 (stereo not given)	none (no result: Sa growth inh)
Cc1cc(C)cc(Nc2cc(C)nc(-n3nc(C)cc3C)n2)c1	Sa growth inh -0.7
Cc1cc(C)n(-c2ccc(C(=O)NCCc3ccc(S(N)(=O)=O)cc3)cc2)n1	none
COc1ccc(C(=O)NCC(c2ccc3c(c2)OCO3)N2CCOCC2)cc1 (stereo not given)	none (no result: S aureus helic)
O=C(Nc1ccc(SC(F)(F)F)cc1)n1ccc(C(F)(F)F)n1	Sa growth inh 4.9 (no result: S aureus helic)
CN(C)S(=O)(=O)c1ccc(C(=O)OCc2nc3ccccc3c(=O)[nH]2)cc1	none
COc1ccccc1OC(=O)C1CCCCC1	none
Cc1cccc(NC(=O)c2nc(S(C)(=O)=O)ncc2Cl)c1	Sa growth inh 1.0 (no result: S aureus helic)
N#Cc1c(Cl)cccc1-n1ccnc1	none
Cc1cc(C)c2[nH]c(=O)c(CN(C3CCCCC3)C(c3nnnn3Cc3ccco3)C(C)C)cc2c1 (stereo not given)	none
CC1CCCN(Cn2nnc3ccccc3c2=O)C1 (stereo not given)	none
CCN1/C(=C/c2ccc3ccccc3[n+]2CC)Sc2cc(NC(C)=O)ccc21	none
Cc1cc(Nc2ccccc2C)nc(-n2nc(C)cc2C)n1	Sa growth inh -0.2 (no result: S aureus helic)
